MARV entry inh: qHTS for inhibitors of binding or entry into cells for Marburg Virus; AID 540276, 2011; Marburg virus pseudotyped entry inhibition, cell reporter; hit rate 1.8% among 300,000; Potency, µM (highest dose often 37.8 µM), most hits filed as inhibitors; calls by dose curve; tested in HEK293 cells
Vaccinia Venus: qHTS for Stage-Specific Inhibitors of Vaccinia Orthopoxvirus: Venus Reporter Primary qHTS | hit rate 0.46% among 330,000 | AID 720580, 2013 | Potency, µM (highest dose often 36.5 µM), actives largely listed as inhibitors | Vaccinia virus Venus reporter expression, fluorescence; calls by dose curve; tested in A549 cells; also: nearly all actives have a fitted effect of over 30% in size
HCV inhibitor: qHTS Assay for Inhibitors of Hepatitis C Virus (HCV); Potency, µM (top dose mostly 41.8 µM), hits mostly inhibitors; AID 651820, 2012; hit rate 3.4% among 340,000; Huh7.5.1 HCVcc-Cre infection, luciferase reporter, 44 h; active = well fitted inhibition curve with a large enough effect; inconclusive = small, poorly fitted or top-dose-only effect, or another doubt; inactive = no such curve, though single readings can be large or run the other way
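Whole-lifecycle infectious HCVcc-Cre system; cells 1,000/well, compound then virus (~0.5 moi) added 4 h after plating, 44 h culture. Luciferase read 15 sec following 15 min substrate incubation, room temp.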
Lassa entry inh: qHTS for Inhibitors of binding or entry into cells for Lassa Virus. AID 540256, 2011. Potency, µM (highest dose often 37.9 µM), actives largely listed as inhibitors. Lassa virus pseudotype entry inhibition, cell reporter. hit rate 1.2% among 300,000; calls by dose curve; tested in HEK293 cells; also: nearly all actives have a fitted effect of over 50% in size
HCMV inh: qHTS Assay for inhibitors of the human cytomegalovirus (HCMV) | hit rate 4.5% among 410,000 | activity change, negative = inhibition, % at 57.5 µM | HFF cells, HCMV-luciferase reporter, 72 h; active compounds read low; in the data active = activity change below about -60%; inconclusive = no clear call, values can overlap the other calls; inactive = above about -39%
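HFF cells seeded 16 h at 37C, treated with compounds, infected with luciferase-reporter HCMV at MOI 1 PFU/cell; luciferase read at 72 h post infection, normalized to buffer-only and Salinomycin controls.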
Vaccinia mCherry: qHTS for Stage-Specific Inhibitors of Vaccinia Orthopoxvirus: mCherry Reporter Primary qHTS; hit rate 0.63% among 310,000; Vaccinia virus mCherry reporter infection, fluorescence; Potency, µM (top dose mostly 36.5 µM), hits mostly inhibitors; calls by dose curve; tested in A549 cells; also: nearly all actives have a fitted effect of over 35% in size
Hits are given with their value; - = inactive; ? = inconclusive; . = not tested or not shown; ! = repeats disagree; [ ] = dose if it differs, or a comment. Only some compounds are listed: those with a hit (about 7.8% of all), similar ones and a draw of the others.

SMILES	MARV entry inh	Vaccinia Venus	HCV inhibitor	Lassa entry inh	HCMV inh	Vaccinia mCherry
COc1ccc(C2c3ccc4ccccc4c3Oc3ncn(CCN4CCOCC4)c(=N)c32)cc1OC (stereo not drawn)	.	.	?	.	-	.
COc1cc2c(cc1NC(=O)CCCCCN1C(=O)CCC1=O)oc1ccccc12	-	.	3.5µM	-	-	.
Oc1ccc(Br)cc1CNc1cccc2cccnc12	?	-	-	?	-62	?
COc1ccccc1C1C=C(c2ccc(F)cc2)Nc2nc(-c3ccc(Cl)cc3)nn21 (stereo not drawn)	?	-	.	-	-	-
COc1ccc(CCNC(=O)CCn2c(=O)c3ccccc3n(CC(=O)Nc3ccc(C)cc3C)c2=O)cc1OC	-	-	.	-	-	-
CCN(c1ccccc1)S(=O)(=O)c1ccc(Cl)c(C(=O)NCCc2ccc(OC)cc2)c1	?	-	-	?	-	-
CN1CCN(c2ccc(Nc3nccc4[nH]c(-c5cccnc5)cc34)cc2)CC1	.	.	.	.	-	.
CCCCN(CCCC)CCCNC(=O)c1cc(-c2ccc(Cl)s2)nc2ccccc12	?	-	.	-	-	?
O=C(NCCc1ccc(F)cc1)C(=O)NCC1CCCN1S(=O)(=O)c1ccccc1 (stereo not drawn)	?	-	11.2µM	7.08µM	-	?
Cc1cccc(S(=O)(=O)Nc2cccc(-c3cn4ccsc4n3)c2)c1	?	?	?	?	-	.
Nc1ccc(N2CCN(c3ncc(C(F)(F)F)cc3Cl)CC2)c(C(F)(F)F)c1	-	-	.	-	-104	-
O=C(Nc1ccc(N2CCCCC2)cc1)c1ccccn1	0.46µM	-	-	0.52µM	.	-
CCc1ccc(C2c3c(-c4ccccc4O)n[nH]c3C(=O)N2Cc2ccncc2)cc1 (stereo not drawn)	?	-	.	?	-	?
Cc1cc(/C=C(\C#N)C(=O)N2CCOCC2)c(C)n1C1CCCC1	-	.	-	.	-84	.
CS(=O)(=O)Nc1cc(C(=O)N2CCNC(=O)C2)c2c(c1)ncn2CCc1ccccc1	.	-	.	.	.	-
C[C@H]1[C@@H](NC(=O)Nc2ccc(Cl)cc2)CC[C@@]23CCCN2C(=O)CCC[C@@H]13	.	.	.	.	-	.
CCCNC(=O)c1nnc2n1CCN(C(=O)CCc1ccccc1)C2	.	.	.	.	-	.
CCC(C)(C)n1nnnc1C(c1cccnc1)N1CCN(c2cccc(C(F)(F)F)c2)CC1 (stereo not drawn)	13µM	.	-	?	-	.
COc1ccc(-c2nnc(NC(=O)c3ccc(S(=O)(=O)N4COCC4(C)C)cc3)o2)cc1	?	?	?	?	-62	-
Cc1nc2ccccc2c2oc(C(=O)NCc3ccc4c(c3)OCO4)cc12	.	?	8.9µM	.	?	?
CC(O)(CS(=O)(=O)Cc1ccc(Cl)cc1)C(=O)Nc1cccc(C(F)(F)F)c1 (stereo not drawn)	-	.	-	-	-103	.
O=C(/C=C/c1cccc([N+](=O)[O-])c1)c1ccc([N+](=O)[O-])o1	.	13µM	-[8.37 µM]	.	-	?
CC(C)CNC(=O)c1cc([N+](=O)[O-])ccc1N1CCOCC1	-	-	-	-	-	-
CCCCc1ccc(NC(=O)CSc2nc(=O)n(CCN(CC)CC)c3c2CCC3)cc1	?	-	?	?	-	?
CCc1c(C#N)c(SCCC(=O)Nc2cccc(OC)c2)nc2c1C(=O)CC(C)(C)C2	-	-	10µM	-	-	.
SMILES	MARV entry inh	Vaccinia Venus	HCV inhibitor	Lassa entry inh	HCMV inh	Vaccinia mCherry
Cc1cc(Br)ccc1OCCCCN1CCC(C)CC1	?	-	12.6µM	?	-60.2	-
COc1ccc(-c2nc3ccc([N+](=O)[O-])cc3[nH]2)cc1	?	-	-	8.91µM	-	-
CC1=NN(C(C#N)c2ccccc2C)C(C)(C)C1 (stereo not drawn)	-	-	-	-	-65	-
COc1ccc2c(CNCc3cccs3)c(C(=O)O)n(Cc3ccc(F)cc3Cl)c2c1	.	-	.	-	-	-
CS(=O)(=O)c1ccc(C(=O)OCC(=O)N2CCOCC2)cc1[N+](=O)[O-]	.	.	.	.	-80	.
C[C@@H]1C(c2ccccc2)=CC(=O)c2nc3ccccc3cc2[C@@H]1C(=O)N1CCCC1	-	.	.	.	.	.
